Experimental data reported in PubChem BioAssay (Tox21).
Results filed as inconclusive are left out. Activity calls are given as the source filed them. Unless noted, calls come from the whole dose curve; as a rule, active = well fitted curve in the direction sought with a large enough effect in the repeat runs; inconclusive = weak or mixed curves; inactive = no such curve, though single readings can be large; an effect the other way counts as inactive or inconclusive.

Key:
[1] = qHTS assay to identify small molecule agonists of the vitamin D receptor (VDR) signaling pathway - cell viability counter screen (AID 743224); note: series mostly up to about 63 µM; % is set by controls: 0 for no effect and ±100 for the full control effect; nearly all actives have a fitted effect of over 50% in size
How it was run: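 Viability is measured in the same wells as the VDR-bla reporter assay: after 16 h compound treatment and 2 h substrate loading, CellTiter-Glo is added and luminescence read 30 min later.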

[2] = qHTS assay to identify small molecule agonists of the NFkB signaling pathway (AID 1159509; active = well fitted curve in the direction sought with a large enough effect in the signal ratio in the repeat runs, not every such curve was filed as active; the % refers to the signal ratio; note: series mostly up to about 61 µM; % is set by controls: 0 for no effect and ±100 for the full control effect)
How it was run: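 NFkB-bla ME-180 cells carry a beta-lactamase reporter under an NF-kB response element. They were plated overnight, then exposed to compounds for 5 h at 37 C. Read-out is LiveBLAzer FRET after 1.5 hr at room temperature (405 nm excitation; 460/530 nm emission).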

[3] = qHTS assay to identify small molecule agonists of the NFkB signaling pathway - cell viability counter screen (AID 1159515; calls by dose curve; note: series mostly up to about 61 µM; % is set by controls: 0 for no effect and ±100 for the full control effect; nearly all actives have a fitted effect of over 55% in size)
How it was run: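 Multiplexed viability readout: after the 5 hr compound exposure and 1.5 hr FRET substrate step, CellTiter-Glo reagent went into the same NFkB-bla ME-180 wells; ATP luminescence was measured after 30 min at room temperature.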

[4] = qHTS assay to identify small molecule agonists of the endoplasmic reticulum stress response signaling pathway (AID 1159516; active = well fitted activation curve with a large enough effect in the signal ratio in the repeat runs, not every such curve was filed as active; the % refers to the signal ratio; note: % is set by controls: 0 for no effect and ±100 for the full control effect)
How it was run: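 Tox21 10K library screened in quantitative HTS format on ESRE-bla HeLa cells, a beta-lactamase reporter under ER stress response element control; 5 hr treatment, FRET read.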

[5] = qHTS assay to identify small molecule agonists of the endoplasmic reticulum stress response signaling pathway - cell viability counter screen (AID 1159517; calls by dose curve; note: series mostly up to about 61 µM; % is set by controls: 0 for no effect and ±100 for the full control effect; nearly all actives have a fitted effect of over 50% in size)
How it was run: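 CellTiter-Glo was added to wells already read for beta-lactamase FRET, and luminescence was recorded 30 min later. Cells: ESRE-bla HeLa, 1,500 per well, compound exposure 5 hr at 37 C.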

[6] = qHTS assay to identify small molecule antagonists of the retinoid-related orphan receptor gamma (ROR-gamma) signaling pathway - cell viability counter screen (AID 1159520); note: % is set by controls: 0 for no effect and ±100 for the full control effect; nearly all actives have a fitted effect of over 50% in size
How it was run: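 Tet-on ROR gamma CHO cells (1,000/well) were plated 4 hr, given compounds in DMSO for 2 hr at 37 C, then induced with 1 uM final doxycycline for 16 hr. Viability was read as ATP by CellTiter-Glo luminescence after 30 min.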

[7] = target: Nuclear receptor ROR-gamma (Homo sapiens) (UniProt P51449); experiment: qHTS assay to identify small molecule antagonists of the retinoid-related orphan receptor gamma (ROR-gamma) signaling pathway (AID 1159521;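 note: CHO cells with doxycycline inducible ROR-gamma driving an RORE luciferase reporter; top concentration of the series differs between compounds; % is set by controls: 0 for no effect and ±100 for the full control effect; nearly all actives have a fitted effect of over 50% in size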)
How it was run: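 Cells were plated, rested 4 h at 37 C, exposed to compounds for 2 h, then given 1 uM final doxycycline hyclate to induce RORγ expression. After 16 h, ONE-Glo luminescence from the ROR response element reporter was measured.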

[8] = qHTS assay to identify small molecule agonists of the AP-1 signaling pathway - cell viability counter screen (AID 1159525; calls by dose curve; note: nearly all actives have a fitted effect of over 55% in size)
How it was run: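 ME-180 AP-1-bla, 2500 cells/well, Opti-MEM + 0.5% dialyzed FBS; overnight 37 °C; cpd 15-pt titration, 5 h 37 °C; CellTiter-Glo 30 min RT; luminescence read; normalised to TOAB and DMSO controls.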

[9] = qHTS assay to identify small molecule agonists of the AP-1 signaling pathway (AID 1159526; calls by dose curve; note: % is set by controls: 0 for no effect and ±100 for the full control effect)
[10] = target: Retinoic acid receptor RXR-alpha (Homo sapiens) (UniProt P19793); experiment: qHTS assay to identify small molecule agonists of the RXR signaling pathway (AID 1159527; calls by dose curve; note: % is set by controls: 0 for no effect and ±100 for the full control effect; nearly all actives have a fitted effect of over 35% in size)
Chain of Retinoic acid receptor RXR-alpha (Homo sapiens) (P19793 whole entry, looked up): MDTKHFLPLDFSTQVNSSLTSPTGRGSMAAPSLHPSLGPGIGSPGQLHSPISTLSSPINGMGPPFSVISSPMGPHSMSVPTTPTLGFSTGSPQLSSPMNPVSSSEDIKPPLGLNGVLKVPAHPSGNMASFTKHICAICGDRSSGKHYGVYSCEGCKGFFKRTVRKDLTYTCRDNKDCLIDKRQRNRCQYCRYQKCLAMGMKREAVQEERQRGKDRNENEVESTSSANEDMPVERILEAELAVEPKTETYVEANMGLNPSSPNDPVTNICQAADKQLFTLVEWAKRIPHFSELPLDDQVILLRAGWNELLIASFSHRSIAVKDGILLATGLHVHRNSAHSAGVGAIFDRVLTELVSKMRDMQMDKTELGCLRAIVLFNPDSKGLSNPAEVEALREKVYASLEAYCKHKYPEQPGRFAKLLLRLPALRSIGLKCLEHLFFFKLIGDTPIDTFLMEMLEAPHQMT
How it was run: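 Cells plated at 2,000/well, rested 5 hr at 37 C, pin-dosed with DMSO compound solutions, incubated 16 hr, then loaded with B/G FRET substrate for 2 hr at RT before dual-emission fluorescence reading.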

[11] = qHTS assay to identify small molecule agonists of the RXR signaling pathway - cell viability counter screen (AID 1159529)
How it was run: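 Steps: seed RXR-alpha-UAS-bla HEK 293T cells in assay medium containing 2% charcoal-stripped FBS; incubate 5 hr; add compounds in DMSO; incubate 16 hr at 37 C; after the bla read, add CellTiter-Glo and read luminescence at 30 min.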

[12] = qHTS assay to identify small molecule antagonists of the retinoid acid receptor (RAR) signaling pathway - cell viability counter screen (AID 1159551); note: % is set by controls: 0 for no effect and ±100 for the full control effect; nearly all actives have a fitted effect of over 35% in size
How it was run: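 Cytotoxicity counter screen in C3RL4 cells: 6 h compound exposure with 1 uM retinol (final), viability from cellular ATP by luminescence.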

[13] = qHTS assay to identify small molecule antagonists of the retinoic acid receptor (RAR) signaling pathway (AID 1159552)
How it was run: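 Retinol at 1 uM final stimulated RARE-luciferase expression in C3RL4 cells exposed to test compounds for 6 hr at 37 C. Reduced luminescence, read 30 min after detection reagent, indicated pathway antagonism.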

[14] = qHTS assay to identify small molecule agonists of the retinoic acid receptor (RAR) signaling pathway (AID 1159553); note: % is set by controls: 0 for no effect and ±100 for the full control effect
How it was run: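 Agonist activity was scored in C3RL4 cells bearing a retinoic acid response element luciferase construct. Cells were treated with compounds for 6 hr at 37 C, and luciferase signal was measured as luminescence.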

[15] = qHTS assay to identify small molecule antagonists of the estrogen related receptor (ERR) signaling pathway from Tox21 library - cell viability counter screen (AID 1224834); note: % is set by controls: 0 for no effect and ±100 for the full control effect; nearly all actives have a fitted effect of over 30% in size
How it was run: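 Cytotoxicity of test substances is gauged in the same ERR cells used for the antagonist screen, after 17.5 h of compound treatment at 37 C, by CellTiter-Fluor fluorescence measured after 30 min.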

[16] = target: Luciferin 4-monooxygenase (Photinus pyralis) (UniProt P08659); experiment: qHTS assay to identify small molecule inhibitors of firefly luciferase (AID 1224835); note: series mostly up to about 120 µM; % is set by controls: 0 for no effect and ±100 for the full control effect; nearly all actives have a fitted effect of over 25% in size
Chain of Luciferin 4-monooxygenase (Photinus pyralis) (P08659 whole entry, looked up): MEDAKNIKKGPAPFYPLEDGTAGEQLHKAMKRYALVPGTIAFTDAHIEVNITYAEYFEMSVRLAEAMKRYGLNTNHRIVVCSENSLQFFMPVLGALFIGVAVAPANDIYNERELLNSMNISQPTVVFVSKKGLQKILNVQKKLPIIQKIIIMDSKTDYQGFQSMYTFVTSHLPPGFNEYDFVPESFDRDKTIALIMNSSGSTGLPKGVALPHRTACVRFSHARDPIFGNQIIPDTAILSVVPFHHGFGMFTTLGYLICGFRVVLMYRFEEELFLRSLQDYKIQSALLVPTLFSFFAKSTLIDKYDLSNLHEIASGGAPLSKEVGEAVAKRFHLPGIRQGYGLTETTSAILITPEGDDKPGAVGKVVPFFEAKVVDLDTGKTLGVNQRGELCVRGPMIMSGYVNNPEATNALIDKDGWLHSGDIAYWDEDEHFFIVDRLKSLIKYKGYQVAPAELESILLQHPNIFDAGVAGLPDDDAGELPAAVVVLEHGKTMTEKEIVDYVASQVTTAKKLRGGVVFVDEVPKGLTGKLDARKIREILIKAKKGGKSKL
How it was run: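 Quantitative HTS format; KM concentrations of both substrates. Purified P. pyralis FLuc activity quantified from luminescence images.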

[17] = qHTS assay to identify small molecule agonists of the constitutive androstane receptor (CAR) signaling pathway - cell viability counter screen (AID 1224836); note: series mostly up to about 92 µM; % is set by controls: 0 for no effect and ±100 for the full control effect; nearly all actives have a fitted effect of over 45% in size
How it was run: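 Cells were seeded and incubated 4 hrs. Compounds were added across 15 concentrations together with PK11195 at 0.75 uM final. Plates were incubated 23 hrs at 37 C. CellTiter-Fluor was added and fluorescence measured.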

[18] = qHTS assay to identify small molecule antagonists of the constitutive androstane receptor (CAR) signaling pathway - cell viability counter screen (AID 1224837); note: series mostly up to about 92 µM; % is set by controls: 0 for no effect and ±100 for the full control effect; nearly all actives have a fitted effect of over 45% in size
How it was run: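 Multiplexed cytotoxicity read-out for the CAR antagonist screen: double-stable HepG2-CYP2B6-hCAR cells co-treated with 50 nM CITCO (final) and compound over 15 concentrations, incubated 23 hr, then assessed by CellTiter-Fluor fluorescence.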

[19] = target: Nuclear receptor subfamily 1 group I member 3 (Homo sapiens) (UniProt Q14994); experiment: qHTS assay to identify small molecule antagonists of the constitutive androstane receptor (CAR) signaling pathway (AID 1224838); note: % is set by controls: 0 for no effect and ±100 for the full control effect; nearly all actives have a fitted effect of over 40% in size
Chain of Nuclear receptor subfamily 1 group I member 3 (Homo sapiens) (Q14994 whole entry, looked up): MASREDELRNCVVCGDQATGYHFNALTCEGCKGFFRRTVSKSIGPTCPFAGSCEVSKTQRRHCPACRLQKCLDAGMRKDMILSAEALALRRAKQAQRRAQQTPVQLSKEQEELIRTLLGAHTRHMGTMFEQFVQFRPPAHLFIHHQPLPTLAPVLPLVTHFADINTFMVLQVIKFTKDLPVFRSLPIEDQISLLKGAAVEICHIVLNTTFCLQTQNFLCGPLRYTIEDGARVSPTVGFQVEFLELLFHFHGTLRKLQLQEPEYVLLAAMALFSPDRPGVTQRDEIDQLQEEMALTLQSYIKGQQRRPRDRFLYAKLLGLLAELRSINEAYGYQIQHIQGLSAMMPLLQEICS
How it was run: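 Compounds were titrated across 15 concentrations onto HepG2 cells double-stably expressing hCAR and a CYP2B6-2.2kb reporter, together with 50 nM CITCO (final). After 24 h at 37 C, luciferase activity was measured by luminescence.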

[20] = qHTS assay to identify small molecule antagonists of the vitamin D receptor (VDR) signaling pathway - cell viability counter screen (AID 743225)
How it was run: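 HEK293T VDR-bla; cpd + 1a,25-(OH)2D3 3 nM final, 16 h 37C/5% CO2; B/G FRET substrate 2 h RT; then CellTiter-Glo 30 min RT, luminescence.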

COC(=O)c1cccc(Cl)c1
inactive: outcome [1] | outcome [2] | outcome [3] | outcome [4] | outcome [5] | outcome [6] | outcome [7] | outcome [8] | outcome [9] | Potency [10] | outcome [11] | outcome [12] | outcome [13] | Potency [14] | outcome [15] | Potency [16] | outcome [17] | outcome [18] | Potency [19]

COc1c2occc2c(OC)c2c(=O)cc(C)oc12
inactive: outcome [1] | outcome [20] | outcome [2] | outcome [3] | outcome [4] | outcome [5] | outcome [6] | outcome [7] | outcome [8] | outcome [9] | Potency [10] | outcome [11] | outcome [12] | outcome [13] | Potency [14] | outcome [15] | Potency [16] | outcome [17] | outcome [18] | Potency [19]

C[Si]1(C)O[Si](C)(C)O[Si](C)(C)O[Si](C)(C)O[Si](C)(C)O1
inactive: outcome [1] | outcome [20] | outcome [2] | outcome [3] | outcome [4] | outcome [5] | outcome [6] | outcome [7] | outcome [8] | outcome [9] | Potency [10] | outcome [11] | outcome [12] | outcome [13] | Potency [14] | outcome [15] | Potency [16] | outcome [17] | outcome [18] | Potency [19]

CCCCCCCCCCCCCCCCCCOCCO
inactive: outcome [1] | outcome [20] | outcome [2] | outcome [3] | outcome [4] | outcome [5] | activity, negative = cytotoxicity [6] -10.1% [at 19 µM] | activity change, negative = inhibition [7] -12.9% [at 19 µM] | viability change, negative = cytotoxic [8] -27.1% [at 15.8 µM] | activation [9] 0.248% [at 15.8 µM] | activation [10] 5.49% [at 15.8 µM] | activity change, negative = cytotoxicity [11] -0.661% [at 15.8 µM] | activity change, negative = cytotoxicity [12] -1.36% [at 19 µM] | activity, negative = inhibition [13] -13.7% [at 19 µM] | Potency [14] | viability change, negative = cytotoxic [15] -3.06% [at 19 µM] | activity change, negative = inhibition [16] -2.69% [at 23.6 µM] | viability change, negative = cytotoxic [17] -7.83% [at 19 µM] | activity change, negative = cytotoxicity [18] 0.177% [at 19 µM] | activity, negative = inhibition [19] -10.5% [at 19 µM]

CO[Si](CCCn1c(=O)n(CCC[Si](OC)(OC)OC)c(=O)n(CCC[Si](OC)(OC)OC)c1=O)(OC)OC
inactive: outcome [1] | outcome [2] | outcome [3] | outcome [4] | outcome [5] | outcome [6] | outcome [7] | outcome [8] | outcome [9] | Potency [10] | outcome [11] | outcome [12] | outcome [13] | Potency [14] | outcome [15] | Potency [16] | outcome [17] | outcome [18] | Potency [19]

Cc1ccc(C(C)NC(=O)[C@@H](NC(=O)OC(C)C)C(C)C)cc1 (stereo partly specified)
inactive: outcome [1] | outcome [2] | outcome [3] | outcome [4] | outcome [5] | outcome [6] | outcome [7] | outcome [8] | outcome [9] | Potency [10] | outcome [11] | outcome [12] | outcome [13] | Potency [14] | outcome [15] | Potency [16] | outcome [17] | outcome [18] | Potency [19]

CC(C)=CCC/C(C)=C/COC=O
inactive: outcome [1] | outcome [2] | outcome [3] | outcome [4] | outcome [5] | outcome [6] | outcome [7] | outcome [8] | outcome [9] | Potency [10] | outcome [11] | outcome [12] | outcome [13] | Potency [14] | outcome [15] | Potency [16] | outcome [17] | outcome [18] | Potency [19]
